The text below walks through data of PubChem BioAssay.

Where “and” joins values, the source holds several entries; their conditions need not be identical. Equal entries are not always repeated. Calls of active or inactive are those of the source.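 How the source made its calls, unless noted: active means compounds whose cell count with miR-34 switched on is under 0.7 times the count with it off; inactive means the rest.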

A short description of experiment [1]: sensitizers of A549 cells to miR-34 induction, primary screen, imaging, A549 dox-inducible miR-34, nuclei and caspase counts (AID 1347080). The settings on record: A549 miR-34 inducible, Hoechst nuclei count, 48 h.
A short description of experiment [2]: phospholipid biosynthesis inhibitors in animal cells, primary screen, cell-based, LOPAC library, screen 4 (AID 1347384; call rule not given here). The settings on record: phospholipid biosynthesis inhibition screen, at 10 µM.
Experiment [3] concerns the target NAD(+) hydrolase SARM1 (Homo sapiens) (UniProt Q6SZW1). Description: SARM1 TIR NADase inhibitors, cell lysate, NAD-Glo luminescence (AID 1508614;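 active means compound whose remaining NAD level is above about 45 nM, limit read from the data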). The settings on record: SAM-TIR HEK293T lysate NADase, at 1 µM, stronger effect = higher value.
Experiment [4] concerns the target Mitogen-activated protein kinase 7 (Homo sapiens) (UniProt Q13164). Put plainly: ERK5 transactivation activators in reporter cells, primary screen, cell-based, HTS (AID 1508626;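 active means luciferase signal above three times the same-plate solvent-only control wells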;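 further: luciferase driven by Gal4-ERK5 fusion binding five Gal4 sites before minimal TATA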). The conditions noted are these: HeLa Gal4-ERK5 transactivation, 18 h, at 5 µM, stronger effect = higher value.
The nature of experiment [5]: viability rescue of complex I mutant cybrids, primary screen, cell-based, galactose medium, ATP luminescence (AID 1645843;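 active means z-score of at least 1.8 in each of two replicates, scored against plate mean and spread of sample wells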;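 further: positive z means more ATP and so rescue of galactose-driven cybrid death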). The conditions noted are these: complex I mutant cybrid cells, 72 h, stronger effect = higher value.
A short description of experiment [6]: LFS_MB_P medulloblastoma growth inhibition, cell-based, chromothripsis tumors, cisplatin or BGB combos (AID 1671449; in the data active means inhibition above about 80%;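 further: cells exposed for 96 hours; 0% = vehicle DMSO and 100% = killing by high DMSO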). The settings on record: LFS_MB_P medulloblastoma cells.
Experiment [7] is described as follows: HDN33 neuroblastoma growth inhibition, cell-based, chromothripsis tumors, cisplatin or BGB combos (AID 1671450; in the data active means inhibition above about 80%;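 further: cells exposed to compound for four days; 0% = vehicle DMSO and 100% = cell killing by high DMSO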). The conditions noted are these: HDN33 neuroblastoma cells, stronger effect = higher value.
Experiment [8] is described as follows: ICB984 medulloblastoma cell growth inhibition, synergistic combos for chromothripsis tumors, cisplatin or BGB combos (AID 1671451; call rule not given here;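 further: cells exposed for 96 hours before readout; 0% = vehicle DMSO and 100% = killing by high DMSO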). The settings on record: ICB984 medulloblastoma cells, drug combinations, stronger effect = higher value.
A short description of experiment [9]: LFS_MB_1R medulloblastoma cell growth inhibition, synergistic combos for chromothripsis tumors, cisplatin or BGB combos (AID 1671452; in the data active means inhibition above about 80%;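 further: cells exposed for 96 hours before readout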). The conditions noted are these: LFS_MB_1R medulloblastoma cells, stronger effect = higher value.
The nature of experiment [10]: HTB85 osteosarcoma cell growth inhibition, synergistic combos for chromothripsis tumors, BGB or cisplatin IC20 combos (AID 1671453; in the data active means inhibition above about 80%;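 further: cells exposed for 96 hours before readout; 0% = vehicle DMSO and 100% = high DMSO killing control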). The settings on record: HTB85 osteosarcoma cells, drug combinations, stronger effect = higher value.
Experiment [11] can be described thus: CRL2098 osteosarcoma cell growth inhibition, synergistic combos for chromothripsis tumors, BGB or cisplatin IC20 combos (AID 1671454; in the data active means inhibition above about 80%;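 further: cells exposed for 96 h before readout; 0% = vehicle DMSO and 100% = killing by high DMSO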). The conditions noted are these: CRL2098 osteosarcoma cells, drug combinations, stronger effect = higher value.
The nature of experiment [12]: HD-MB03 medulloblastoma cell growth inhibition, synergistic combos for chromothripsis tumors, BGB or cisplatin IC20 combos (AID 1671455; in the data active means inhibition above about 83%;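 further: 0% = vehicle DMSO and 100% = high DMSO as cytotoxic control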). The settings on record: HD-MB03 medulloblastoma cells, stronger effect = higher value.
The nature of experiment [13]: survival rescue of mitochondrial mutant cells in low glucose, primary screen, MELAS cybrids, Rieske KO mouse fibroblasts, CellTiter-Glo (AID 1508586;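 active means mean z-score across replicates of 1.96 or higher in either the MELAS or the Rieske mutant cell line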;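 further: z relative to plate mean and SD of compound and empty wells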). Background: ATP-based viability assays read luminescence as a measure of living cells.
Setting [14] is: stronger effect = lower value, cell number ratio, induced over uninduced.
[15] abbreviates: measured here: relative caspase fold change +Dox/-Dox.
Where [16] appears, read: measured here: total cells with miR-34 induction, stronger effect = lower value.
[17] abbreviates: measured here: total cells without miR-34 induction.
Setting [18] is: measured here: combination with BGB IC40, at 0.05 µM.
Where [19] appears, read: MELAS cybrid survival, CellTiter-Glo 48 h, stronger effect = higher value.
[20] abbreviates: Rieske KO mouse fibroblast survival, CellTiter-Glo 72 h.

Sequence of Mitogen-activated protein kinase 7 (Homo sapiens) (Q13164 whole entry, looked up, the tested form may be a part): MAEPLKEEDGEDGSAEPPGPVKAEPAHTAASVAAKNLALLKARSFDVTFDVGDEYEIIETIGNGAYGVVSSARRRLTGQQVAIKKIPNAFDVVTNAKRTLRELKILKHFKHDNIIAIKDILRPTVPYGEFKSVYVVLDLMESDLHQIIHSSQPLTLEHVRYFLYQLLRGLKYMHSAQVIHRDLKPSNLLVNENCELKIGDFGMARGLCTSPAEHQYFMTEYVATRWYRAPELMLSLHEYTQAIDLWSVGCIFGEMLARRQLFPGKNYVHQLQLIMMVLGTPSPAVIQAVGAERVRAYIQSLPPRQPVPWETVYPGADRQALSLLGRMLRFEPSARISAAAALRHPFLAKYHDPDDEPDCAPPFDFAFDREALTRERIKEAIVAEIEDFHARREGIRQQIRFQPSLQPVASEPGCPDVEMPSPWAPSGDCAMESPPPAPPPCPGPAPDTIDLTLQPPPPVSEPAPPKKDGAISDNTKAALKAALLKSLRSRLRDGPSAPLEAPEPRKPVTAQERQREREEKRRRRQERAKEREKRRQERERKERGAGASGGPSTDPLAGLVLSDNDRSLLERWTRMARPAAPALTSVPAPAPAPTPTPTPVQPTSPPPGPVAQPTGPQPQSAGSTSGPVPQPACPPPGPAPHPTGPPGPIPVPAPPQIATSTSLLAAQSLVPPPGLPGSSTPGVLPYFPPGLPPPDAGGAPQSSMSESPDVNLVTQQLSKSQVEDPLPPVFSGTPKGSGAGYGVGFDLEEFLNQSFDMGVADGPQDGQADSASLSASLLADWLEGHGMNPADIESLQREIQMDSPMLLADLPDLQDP
Sequence of NAD(+) hydrolase SARM1 (Homo sapiens) (Q6SZW1 whole entry, looked up, the tested form may be a part): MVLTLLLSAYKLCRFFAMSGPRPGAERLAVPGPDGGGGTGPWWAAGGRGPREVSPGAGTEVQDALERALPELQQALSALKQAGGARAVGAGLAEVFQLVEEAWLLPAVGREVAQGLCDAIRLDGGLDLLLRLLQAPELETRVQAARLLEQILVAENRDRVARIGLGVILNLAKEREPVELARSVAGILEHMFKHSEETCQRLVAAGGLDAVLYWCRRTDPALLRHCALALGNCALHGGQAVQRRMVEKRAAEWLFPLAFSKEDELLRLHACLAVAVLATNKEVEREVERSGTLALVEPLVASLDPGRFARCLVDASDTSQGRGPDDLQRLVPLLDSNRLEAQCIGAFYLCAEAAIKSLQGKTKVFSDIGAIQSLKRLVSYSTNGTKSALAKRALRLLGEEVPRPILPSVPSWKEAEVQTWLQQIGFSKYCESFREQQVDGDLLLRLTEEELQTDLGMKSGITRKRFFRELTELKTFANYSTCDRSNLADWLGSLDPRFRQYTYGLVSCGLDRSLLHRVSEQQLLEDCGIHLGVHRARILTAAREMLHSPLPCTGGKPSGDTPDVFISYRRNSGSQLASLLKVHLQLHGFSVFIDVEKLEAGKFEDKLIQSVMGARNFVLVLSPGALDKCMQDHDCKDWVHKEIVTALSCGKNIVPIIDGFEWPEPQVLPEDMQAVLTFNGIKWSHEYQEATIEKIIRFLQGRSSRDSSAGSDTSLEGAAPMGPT

By inhibition is commonly meant the relative decrease from the control value, in per cent. Consider `O=C(O)CCCCCCCC(=O)O`, for which the fold change in experiment [1] (setting [14]) was 0.959 (inactive) and 0.941 (inactive); in experiment [1] (setting [15]), 0.966 and 3.31. Besides, the cell count in experiment [1] (setting [16]) is 9890 and 11100; in [1] (setting [17]) it was 10300 and 11800. The call in experiment [2] was inactive. In addition, the remaining NAD in [3] is 10 nM (inactive). Further, in experiment [4], the luciferase signal is 24 AU (inactive). Further, the z-score in [5] is 0.635 (inactive). Further, the inhibition in [6] (at 0.5 µM, stronger effect = higher value) is 14.6% (inactive); in [6] (measured here: combination with BGB IC20, at 0.005 µM), -16.4%; in experiment [6] (measured here: combination with BGB IC40, at 0.005 µM) it was -8.17%; in experiment [6] (setting [18]), 6.68%; in experiment [6] (measured here: combination with cisplatin, at 0.5 µM, stronger effect = higher value), 8.46%; in [6] (measured here: combination with cisplatin, at 5 µM, stronger effect = higher value), -13.6%. The inhibition was -29.2% in [7] (BGB combo, at 5 µM); -40.9% (inactive) in [7] (at 0.5 µM); -22.7% in experiment [7] (cisplatin combo, at 5 µM); -45.6% in experiment [7] (measured here: with BGB IC20 combination, at 0.5 µM); -37.4% in [7] (measured here: with cisplatin IC20 combination, at 0.5 µM); -34.5% in experiment [7] (single agent, at 5 µM). In addition, the inhibition is -5.6% in experiment [8] (BGB IC20 combo, at 0.005 µM); -44.6% in experiment [8] (BGB IC40 combo, at 0.005 µM); -20.8% in experiment [8] (BGB IC40 combo, at 0.05 µM); -26.1% (inactive) in experiment [8] (at 0.5 µM); -24.1% in [8] (cisplatin combo, at 0.05 µM); -19.2% in [8] (cisplatin combo, at 0.5 µM). Besides, the inhibition in experiment [8] (cisplatin combo, at 5 µM) is -29.2%; in experiment [8] (measured here: 5 uM single agent, at 5 µM), -20.6%; in experiment [9] (at 0.5 µM), -28.5% (inactive); in [9] (setting [18]), -23.1%; in experiment [9] (measured here: combination with cisplatin, at 0.5 µM), -37.2%; in experiment [9] (measured here: combination with cisplatin, at 5 µM), -71.3%. Further, the inhibition is -17.1% (inactive) in experiment [10] (at 0.5 µM); -39.9% in [10] (measured here: with BGB IC20, at 0.5 µM); -68.2% in experiment [10] (measured here: with BGB IC20, at 5 µM); -8.83% in experiment [10] (measured here: with cisplatin IC20, at 0.5 µM); 0.863% in experiment [10] (measured here: with cisplatin IC20, at 5 µM); -30.9% in experiment [10] (single agent, at 5 µM). Moreover, the inhibition in [11] (at 0.5 µM) is -76.3% (inactive); in [11] (measured here: combination with BGB at IC20, at 0.5 µM), -57.7%; in experiment [11] (measured here: combination with cisplatin at IC20, at 0.5 µM), -93.4%; in [12] (at 0.5 µM), -14.1% (inactive); in experiment [12] (measured here: combo with BGB at IC20, at 0.5 µM), -13.8%; in experiment [12] (measured here: combo with cisplatin at IC20, at 0.5 µM) it was -19.9%.
As for `C[C@]12C[C@H](O)[C@H]3[C@@H](CCC4=CC(=O)CC[C@@]43C)[C@@H]1CC[C@@H]2C(=O)CO`, the fold change in experiment [1] (setting [14]) was 0.955 (inactive) and 0.755 (inactive) and 0.815 (inactive); in experiment [1] (setting [15]), 2.18 and 1.95 and 1.31. Moreover, the cell count in experiment [1] (setting [16]) is 7560 and 6880 and 7400; in [1] (setting [17]) it was 7920 and 9120 and 9080. The compound was called inactive in experiment [2]. The z-score is 0.478 (inactive) and -0.124 (inactive) in experiment [13] (setting [19]); -0.146 and 0.938 in experiment [13] (setting [20]); -0.085 (inactive) and -0.065 (inactive) in experiment [5].
For the compound `C[N+]1(CCCCC[N+]2(C)CCCC2)CCCC1`, the fold change is 1.07 (inactive) and 0.91 (inactive) in experiment [1] (setting [14]); 0.597 and 1.28 in experiment [1] (setting [15]). For the same compound, the cell count is 10400 and 8690 in experiment [1] (setting [16]); 9650 and 9550 in experiment [1] (setting [17]). Also, in experiment [2], the call was inactive. The z-score in [13] (setting [19]) was 0.607 (inactive); in [13] (setting [20]), 0.539; in experiment [5], 0.235 (inactive). In addition, in experiment [4], the luciferase signal was 108 AU (inactive).
